Reference: the supplement of paper PMC8728848
This is one part of a sample in which the strongest signals are shown more often than they occur.

What was measured:
Assay in all cases: glycan array binding signal (z-score within array); higher = stronger binding
Conditions in all cases: glycan notation: IUPAC condensed, linker removed
[1] = target: Fuc(a1-2)Gal(b1-3)GlcNAc
Method in brief: (§1)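 Glycan array data came from 3228 arrays in the Consortium for Functional Glycomics database, and only arrays with an available protein sequence were kept. Glycan names were put into IUPAC-condensed notation, and columns mapping to the same glycan were averaged. The binding signal is a within-array Z-score, averaged across arrays of one protein sequence run at different concentrations or buffers and across linkers. A negative Z-score can be read as non-binding.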

[2] = target: Fuc(a1-2)Gal(b1-3)GlcNAc(b1-3)Gal(b1-4)Glc
Method in brief: as §1

[3] = target: Fuc(a1-2)Gal(b1-4)GlcNAc(b1-3)Gal(b1-4)GlcNAc(b1-2)Man(a1-3)[Fuc(a1-2)Gal(b1-4)GlcNAc(b1-3)Gal(b1-4)GlcNAc(b1-2)Man(a1-6)]Man(b1-4)GlcNAc(b1-4)GlcNAc
Method in brief: as §1

[4] = target: Fuc(a1-2)Gal(b1-4)[Fuc(a1-3)]GlcNAc(b1-2)Man(a1-3)[Fuc(a1-2)Gal(b1-4)[Fuc(a1-3)]GlcNAc(b1-2)Man(a1-6)]Man(b1-4)GlcNAc(b1-4)[Fuc(a1-6)]GlcNAc
Method in brief: as §1

[5] = target: Fuc(a1-2)Gal(b1-4)[Fuc(a1-3)]GlcNAc(b1-3)Gal(b1-4)[Fuc(a1-3)]GlcNAc
Method in brief: as §1

[6] = target: Fuc(a1-2)Gal(b1-4)[Fuc(a1-3)]GlcNAc(b1-3)GalNAc
Method in brief: as §1

[7] = target: Fuc(a1-2)Gal6S(b1-3)GlcNAc6S
Method in brief: as §1

[8] = target: Fuc(a1-2)Gal6S(b1-4)Glc
Method in brief: as §1

[9] = target: Fuc(a1-2)[Gal(a1-3)]Gal(b1-4)GlcNAc(b1-2)Man(a1-3)[Fuc(a1-2)[Gal(a1-3)]Gal(b1-4)GlcNAc(b1-2)Man(a1-6)]Man(b1-4)GlcNAc(b1-4)GlcNAc
Method in brief: as §1

[10] = target: Fuc(a1-2)[GalNAc(a1-3)]Gal(b1-4)GlcNAc(b1-2)Man
Method in brief: as §1

[11] = target: Fuc(a1-3)[Gal(b1-4)]GlcNAc(b1-2)Man(a1-3)[Fuc(a1-3)[Gal(b1-4)]GlcNAc(b1-2)Man(a1-6)]Man(b1-4)GlcNAc(b1-4)GlcNAc
Method in brief: as §1

[12] = target: Fuc(a1-3)[Gal(b1-4)]GlcNAc6S
Method in brief: as §1

[13] = target: Fuc(a1-3)[Gal3S(b1-4)]GlcNAc6S
Method in brief: as §1

[14] = target: Gal(a1-3)Gal
Method in brief: as §1

[15] = target: Gal(a1-3)Gal(b1-3)GlcNAc(b1-3)GalNAc
Method in brief: as §1

[16] = target: Gal(a1-3)GalNAc
Method in brief: as §1

[17] = target: Gal(a1-3)[Gal(a1-4)]Gal(b1-4)GlcNAc
Method in brief: as §1

[18] = target: Gal(b1-3)GalNAc(b1-3)Gal(a1-4)Gal(b1-4)Glc
Method in brief: as §1

[19] = target: Gal(b1-3)GlcNAc(a1-6)Gal(b1-4)GlcNAc
Method in brief: as §1

[20] = target: Gal(b1-3)[Fuc(a1-4)]GlcNAc(b1-3)Gal(b1-3)[Fuc(a1-4)]GlcNAc
Method in brief: as §1

[21] = target: Gal(b1-4)GlcNAc(b1-2)[Gal(b1-4)GlcNAc(b1-6)]Man(a1-6)[Gal(b1-4)GlcNAc(b1-2)Man(a1-3)]Man(b1-4)GlcNAc(b1-4)[Fuc(a1-6)]GlcNAc
Method in brief: as §1

[22] = target: Gal(b1-4)GlcNAc(b1-3)Gal(b1-3)GlcNAc
Method in brief: as §1

[23] = target: Gal(b1-4)GlcNAc(b1-3)Gal(b1-4)Glc
Method in brief: as §1

[24] = target: Gal(b1-4)GlcNAc(b1-3)Gal(b1-4)GlcNAc(b1-3)Gal(b1-4)GlcNAc
Method in brief: as §1

[25] = target: Gal(b1-4)GlcNAc(b1-6)Gal(b1-4)GlcNAc
Method in brief: as §1

[26] = target: Gal(b1-4)GlcNAc(b1-6)GalNAc
Method in brief: as §1

[27] = target: Gal3S(b1-3)GlcNAc
Method in brief: as §1

[28] = target: Gal3S(b1-4)Glc
Method in brief: as §1

[29] = target: Gal3S4S(b1-4)GlcNAc
Method in brief: as §1

[30] = target: Gal4S(b1-4)GlcNAc
Method in brief: as §1

[31] = target: GlcA(b1-3)GlcNAc
Method in brief: as §1

[32] = target: GlcNAc(a1-4)Gal(b1-4)GlcNAc(b1-3)Gal(b1-4)GlcNAc(b1-3)Gal(b1-4)GlcNAc
Method in brief: as §1

[33] = target: GlcNAc(b1-2)Man(a1-3)[GlcNAc(b1-2)Man(a1-6)]Man(b1-4)GlcNAc(b1-4)[Fuc(a1-6)]GlcNAc
Method in brief: as §1

[34] = target: GlcNAc(b1-2)[GlcNAc(b1-4)]Man(a1-3)[GlcNAc(b1-4)][GlcNAc(b1-2)[GlcNAc(b1-6)]Man(a1-6)]Man(b1-4)GlcNAc(b1-4)[Fuc(a1-6)]GlcNAc
Method in brief: as §1

[35] = target: GlcNAc(b1-3)Gal(b1-4)GlcNAc
Method in brief: as §1

[36] = target: GlcNAc(b1-3)Gal(b1-4)GlcNAc(b1-2)Man(a1-3)[GlcNAc(b1-3)Gal(b1-4)GlcNAc(b1-2)Man(a1-6)]Man(b1-4)GlcNAc(b1-4)GlcNAc
Method in brief: as §1

B1: ArathEULS3 TAP (Arabidopsis thaliana) (protein)
chain: IDENLYFQGGSMDEKTTGWRGGHVVEGLAGELEQLRARLEHHPQGQREPGGGGSLEITSLYKKAGFMEHHHQHHRHHQRDDGEDDRQSFGVPPPHVDAPPQPHGLYQSQPHFDPYAPTPQAPAPYRSETQFEPHAPPPYRSEPYFETPAPPPSFGHVSHVGHQSPNESYPPEHHRYGGYQQPSNSLLESHGDHSGVTHVAHHSSNQPQSSSGVYHKPDENRLPDNLAGLAGRATVKVYSKAEPNYNLTIRDGKVILAPADPSDEAQHWYKDEKYSTKVKDADGHPCFALVNKATGEAMKHSVGATHPVHLIRYVPDKLDESVLWTESKDFGDGYRTIRMVNNTRLNVDAYHGDSKSGGVRDGTTIVLWDWNKGDNQLWKIFPF
[1]
  glycan array binding signal (z-score): 0.613
[2]
  glycan array binding signal (z-score): -0.174
[3]
  glycan array binding signal (z-score): 2.35
[4]
  glycan array binding signal (z-score): 1.46
[5]
  glycan array binding signal (z-score): 0.109
[6]
  glycan array binding signal (z-score): -0.688
[7]
  glycan array binding signal (z-score): -0.204
[8]
  glycan array binding signal (z-score): 1.85
[9]
  glycan array binding signal (z-score): -0.837
[10]
  glycan array binding signal (z-score): 0.256
[11]
  glycan array binding signal (z-score): -0.853
[12]
  glycan array binding signal (z-score): 2.6
[13]
  glycan array binding signal (z-score): 0.828
[14]
  glycan array binding signal (z-score): 3.3
[15]
  glycan array binding signal (z-score): 0.549
[16]
  glycan array binding signal (z-score): -0.474
[17]
  glycan array binding signal (z-score): 2.15
[18]
  glycan array binding signal (z-score): 0.136
[19]
  glycan array binding signal (z-score): -0.499
[20]
  glycan array binding signal (z-score): -0.335
[21]
  glycan array binding signal (z-score): 0.941
[22]
  glycan array binding signal (z-score): -0.688
[23]
  glycan array binding signal (z-score): -0.967
[24]
  glycan array binding signal (z-score): 0.391
[25]
  glycan array binding signal (z-score): 1.18
[26]
  glycan array binding signal (z-score): 1.1
[27]
  glycan array binding signal (z-score): -0.162
[28]
  glycan array binding signal (z-score): 0.159
[29]
  glycan array binding signal (z-score): 4.33
[30]
  glycan array binding signal (z-score): 0.737
[31]
  glycan array binding signal (z-score): -0.1
[32]
  glycan array binding signal (z-score): 0.236
[33]
  glycan array binding signal (z-score): -0.928
[34]
  glycan array binding signal (z-score): -0.659
[35]
  glycan array binding signal (z-score): -0.59
[36]
  glycan array binding signal (z-score): -0.107
